# Compound activity from PubChem BioAssay.
# Efflux pump mplx = inhibitors of Candida antifungal efflux pumps expressed in yeast | actives 0.44% (n = 330,000) | S. cerevisiae Candida pump triplex, Nile Red efflux | inhibition, % at 10 µM | AID 485275;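 active = plate passing quality check with inhibition over a set limit, or well fluorescence over plate mean plus 4 SD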;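 also: Nile Red retained in pooled yeast measured as flow cytometry median fluorescence; 0% = buffer negative control and 100% = Enniatin B positive control; higher means more Nile Red kept so more efflux inhibition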
# Calb FLC = C. albicans growth modulation with fluconazole; actives 0.57% (n = 300,000); growth inhibition, % (test concentration not listed); C. albicans CaCi-2 (fluconazole-resistant clinical isolate) + fluconazole, Alamar Blue growth, 48 h;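 active = growth inhibition above about 58% in most replicates, limit read from the data, passing the limit was not always enough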;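 also: all wells also contain fluconazole at 8 µg/ml as a sub-toxic cotreatment; 0% = median of DMSO wells and 100% = median of geldanamycin control wells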
# PHOSPHO1 block = PHOSPHO1 (human) inhibition. Q8TCT1. recombinant PHOSPHO1, absorbance phosphatase assay. inhibition, % at 13.3 µM. actives 1.1% (n = 290,000); in the data active = inhibition above about 60%
# H9c2 protect = protects H9c2 cardiomyocytes from peroxide injury; protection from H2O2 cell death, % at 20 µM; AID 588492; H2O2 injury protection, ATPLite, 2 h; actives 0.63% (n = 360,000);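 active = compounds giving at least 50% protection of heart cells from peroxide-induced death in the single-dose screen, raw or plate-pattern-corrected value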;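 also: 0% = DMSO wells with peroxide and 100% = DMSO wells without peroxide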
# KCC2 mod = modulators of human KCC2 chloride dependent transport. KCC2 cells, thallium flux FluoZin-2 fluorescence. Q9H2X9. AID 1456. actives 2.2% (n = 190,000). B-score of Tl+ flux slope (higher = more flux/activation; lower = inhibition) at 10 µM;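 active = thallium flux slope and its plate-corrected score both differing from the plate sample mean at a set confidence after two filtering rounds, in either direction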;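 also: slope of fluorescence scaled to starting intensity during 10 to 20 s after thallium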
# Starred values were filed as active, the others as inactive; . = no result given. Shown are actives, neighbours in structure and some others; about 3.3% of the full set was active somewhere.
SMILES,Efflux pump mplx,Calb FLC,PHOSPHO1 block,H9c2 protect,KCC2 mod
CC1CCCC(C)N1C(=O)COC(=O)c1n[nH]c(=O)c2ccccc12 (configuration not stated),0.1,.,.,53.5*,.
CCc1c(C)c(C#N)c2nc3ccccc3n2c1NCc1ccco1,0.3,6.4,13.0,14.7,-3.84*
Nc1c(C(=O)N/N=C/c2cccnc2)oc2nc(-c3ccco3)cc(-c3ccco3)c12,0.3,8.7,-35.4,76.6*,0.415
CCN(CC(=O)Nc1ccc(C)c(S(=O)(=O)N2CCOCC2)c1)Cc1ccccc1,0.2,-1.3,.,0.6,.
Cc1ccccc1NC(=O)C1c2cccc[n+]2CC(=O)N1c1c(C)cccc1C (configuration not stated),-0.1,-11.8,94.9*,15.4,-0.445
CC(=O)Nc1cccc(C(=O)N2CCC(n3nccc3NC(=O)CC(C)C)CC2)c1,0.2,5.8,36.0,4.7,.
CC(=O)C1=C(C)NC(SCC(=O)c2ccc(F)cc2)=C(C#N)C1c1ccco1 (configuration not stated),0.0,39.6,43.1,17.3,.
COCCNC(=O)COC(=O)c1ccc(OCC(=O)Nc2ccccc2OC)c(OC)c1,0.1,1.2,47.7,56.3*,-0.0504
CCn1c(=O)n(Cc2ccco2)c(=N)c2c3c(sc21)COC(C)(C)C3,0.0,-6.2,63.3*,-4.4,0.138
Oc1sc(C=Nc2ccccc2)c2ccccc12,-0.1,-69.3,64.9*,32.3,.
CC1(C(=O)Nc2cccc(OC(F)(F)F)c2)Cc2c(-c3ccc4c(c3)OCO4)ccnc2O1 (configuration not stated),.,.,.,-11.2,.
O=C(COc1ccccc1Cl)N1CCc2ccccc21,.,1.5,18.4,-9.4,.
COc1ccc(CNC(=O)CCNC(=O)C2CCN(S(=O)(=O)c3ccc(OC)cc3)CC2)cc1,.,.,.,-4.6,.
S=C(NCCN1CCOCC1)NC1CCCC1,0.1,51.0*,-7.7,-4.6,-0.247
CC1CCCC(C)N1C(=O)CSc1nnc(-c2c[nH]c3ccccc23)o1 (configuration not stated),-0.2,4.7,-10.0,7.8,.
Cc1cc(C)n(-c2nc(NCCN(C)C)c3c4c(sc3n2)CCCC4)n1,-0.1,79.7*,-7.0,-16.4,1.01
Nc1ccc2c(c1)C(=O)C(=O)c1ccccc1-2,-0.1,-3.1,62.5*,-23.1,0.559
Cc1ccc(-n2nnnc2C(Cl)c2nnnn2-c2ccc(C)cc2)cc1,.,96.0*,-3.4,-8.3,-0.182
COc1ccc(NC(=O)CN2CCC(C(=O)c3ccc(F)cc3)CC2)c(OC)c1,0.2,1.5,40.9,-4.0,.
COC(=O)N1C(=O)[C@](c2ccccc2)(C2CCCC2)N1C(=O)OC,0.3,3.3,-109.0,79.9*,.
C/C(=N\NC(=S)NCCc1ccccc1)c1cccs1,0.1,-5.3,-12.9,-0.9,8.58*
CC(C)(C)c1ccc(C(=O)NC(=S)NNC(=O)COc2ccccc2)cc1,0.1,100.5*,-5.4,-5.0,.
Cc1nnc(SCC(=O)Nc2nccs2)n1N,0.0,-1.9,.,1.8,.
O=c1c(/C=N\NS(=O)(=O)c2ccccc2)coc2ccc(Cl)cc12,0.0,-0.7,.,-2.1,.
COc1nnc(-c2ccc(C)c(S(=O)(=O)NCCO)c2)c2ccccc12,0.0,-12.1,-0.6,62.2*,0.0724
SMILES,Efflux pump mplx,Calb FLC,PHOSPHO1 block,H9c2 protect,KCC2 mod
CC(=O)C1=C(C)NC(SCC(=O)c2cc(Cl)ccc2Cl)=C(C#N)C1c1ccco1 (configuration not stated),0.0,-6.6,77.8*,-6.0,.
COc1cc(OC)c(CN2CCC(CO)(CCOc3ccccc3)CC2)c(OC)c1,-0.1,-37.4,64.2*,7.9,1.48
Cc1ccc(S(=O)(=O)N2CCN(C(=O)CCc3nc4ccccc4c(=O)[nH]3)CC2)c(C)c1,-0.1,0.6,.,72.0*,.
CC(=O)O/N=C/c1c(N2CCOCC2)n(C)c2ccccc12,-0.2,98.5*,44.0,-0.9,-0.0428
CCc1ccc(OCC(=O)NNC(=S)NC(=O)C2CCCCC2)c(Br)c1,0.1,83.7*,13.7,-3.0,.
COc1cc(/C=N/n2c(=S)[nH]nc(C)c2=O)cc([N+](=O)[O-])c1O,-0.1,4.7,64.2*,5.5,-2.51
c1ccc(-n2cnc3cc(NCc4ccccn4)ccc32)cc1,-0.1,-10.1,-18.0,-6.4,-0.0111
Cc1c(C(=O)NCc2ccc(F)cc2)sc(=O)n1Cc1ccc(Cl)c(Cl)c1,.,.,.,-5.6,.
NNc1nc2c(F)cccc2s1,-0.1,-6.1,3.0,-5.6,0.0273
CCOc1ccc(CCNC(=O)COC(=O)C2CC2)cc1OCC,0.0,5.8,.,2.1,.
CCOC(=O)c1cc(-c2ccccc2C)n(CC2CC(c3cccc([N+](=O)[O-])c3)=NO2)n1 (configuration not stated),0.1,.,.,0.8,.
CCc1cc(CNC(=O)C2CCC(=O)N(CCc3cccc(F)c3)C2)on1 (configuration not stated),.,3.9,.,-6.2,.
CCN1/C(=C/c2cccc[n+]2C)Sc2ccc(OC)cc21,0.2,98.9*,-24.5,-20.4,.
Oc1ccc(/C=C/c2ccc3ccccc3n2)cc1,-0.1,-11.9,47.9,-32.1,-3.39
O=C(COc1ccc(F)cc1)N(Cc1cccc(Br)c1)C1CCS(=O)(=O)C1 (configuration not stated),-0.1,-2.5,64.7*,5.2,.
Cc1ccc(S(=O)(=O)/N=C(/Nc2c(C)cccc2C)c2ccccc2)cc1,0.2,.,.,6.8,.
CCCOC(=O)/C(=C\c1ccc([N+](=O)[O-])o1)NC(=O)c1ccccc1,0.6,89.4*,1.5,-5.8,0.513
CCc1c(C)nc(Nc2nc(C)c3ccc(OC)cc3n2)[nH]c1=O,-0.1,3.3,2.7,66.2*,0.841
CN1CCN(NC(=O)Nc2ccc([N+](=O)[O-])cc2)CC1,0.2,-4.5,25.0,-4.2,.
NC(=S)N/N=C/c1ccc(-c2ccc(Cl)c(Cl)c2)o1,-0.1,1.2,81.2*,9.8,1.99
COc1ccc(CCNC(=O)c2ccc3nc(-c4ccco4)c(-c4ccco4)nc3c2)cc1OC,-0.1,.,69.5*,24.9,-1.14
COc1ccccc1-c1cc(C(=O)NC(C)C)no1,-0.1,-28.5,60.5*,-7.8,-0.0495
Cc1cc(C)n(CCC(=O)N/N=C/c2ccc(O)cc2O)n1,0.3,-2.1,11.6,55.3*,-0.55
CCOC(=O)N1CCC(NC(=O)c2sc3nc4n(c(=O)c3c2C)CCCC4)CC1,-0.2,6.0,21.4,8.6,0.58
